Test results published in PubChem BioAssay AID738 (SRMLSC, 2007).
Hit rate of the full screen: of about 98,000 compounds, about 4,900 (5%) were called active. No stated cut-off is given here; in the data, active means inhibition above about 30%; inactive means the rest. The entries come from a sample that favours actives as a whole.

Test: growth inhibition of yeast control strain, primary screen, counter-screen for post-Golgi transport modulator project (AID 738)
Details: efflux-deficient yeast background strain, growth absorbance A615, 16 h; at 10 µM; hits give high values

Row | Compound | inhibition
1 | CN1CCN(C(=O)C2C3C=CC(C3)C2C(=O)O)CC1 (centres undefined) | 36.6% (active)
2 | CC(=O)Nc1ccccc1C(=O)C(=O)Nc1ccc(F)cc1 | 4.22% (inactive)
3 | O=C(NCCCN1CCOCC1)c1cc2c(s1)CCC2 | -14.4% (inactive)
4 | CCOC(=O)N1CCN(C(c2cccnc2)c2ccc3cccnc3c2O)CC1 (centres undefined) | 1.65% (inactive)
5 | CCN(CC)S(=O)(=O)c1ccc2nc(COC(=O)c3n[nH]c4ccccc34)[nH]c2c1 | 7.74% (inactive)
6 | COCCN(C(=O)c1ccco1)c1nnc(-c2ccc(OC)cc2)s1 | 10% (inactive)
7 | O=C(CN1CCN(c2nc(-c3ccccc3)cs2)CC1)NCc1ccc2c(c1)OCO2 | 44.6% (active)
8 | CN(C)/C=C(\C#N)C(=O)c1cccnc1Oc1ccc(F)cc1F | 2.7% (inactive)
9 | CC1=NN(C(=O)c2ccccc2Br)C(O)(c2cccnc2)C1 (centres undefined) | 9.36% (inactive)
10 | CC1Cc2nc(SCC(=O)Nc3ccccc3F)n(C)c(=O)c2S1 (centres undefined) | 25.6% (inactive)
11 | O=C(/C=C/c1ccco1)Nc1cccc(-c2nc3ccccc3[nH]2)c1 | 14.9% (inactive)
12 | CCOC(=O)Cc1csc(NC(=O)CSc2nc(C)cc(=O)[nH]2)n1 | 3.73% (inactive)
13 | Cc1cccc(CSc2nnc(NC(=O)CSc3nnc(C)s3)s2)c1 | 22.5% (inactive)
14 | CCC(=O)OCc1c(C(F)(F)F)nn(C)c1Oc1cccc(C(F)(F)F)c1 | -7.2% (inactive)
15 | CCn1c(SCC(=O)Nc2nc3ccc(OC)cc3s2)nnc1-c1ccoc1C | 19.9% (inactive)
16 | COc1ccccc1-n1nnnc1S(=O)(=O)Cc1ccc(Cl)cc1 | 32.4% (active)
17 | O=c1cc(-c2ccccc2)nc(N2CCCCC2)[nH]1 | 45% (active)
18 | O=S(=O)(N1CCOCC1)N1CCN(c2ccccc2F)CC1 | -1.25% (inactive)
19 | COc1cccc(N(CC(=O)N2CCc3ccccc3C2)S(C)(=O)=O)c1 | 2.59% (inactive)
20 | O=C(COC(=O)C12CC3CC(CC(C3)C1)C2)NCc1ccco1 | 17.3% (inactive)
21 | CCOc1c2ccc(C(=O)NC3CCCc4ccccc43)cc2nn1CC (centres undefined) | -2.36% (inactive)
22 | O=C(Cc1ccc(S(=O)(=O)N2CCOCC2)s1)NCCC(c1ccccc1)c1ccccc1 | 22.9% (inactive)
23 | Cc1ccc(C(=O)N2CCN(C(=O)N3CCOCC3)CC2)cc1 | -1.43% (inactive)
24 | CC1(C)Cc2ccccc2-c2nc(CN3CCOCC3)[nH]c(=O)c21 | 15.4% (inactive)
25 | O=C(CN1CCN(S(=O)(=O)c2ccc(Cl)s2)CC1)NCc1ccc(Cl)cc1 | 15.8% (inactive)

Row | Compound | inhibition
26 | COc1ccc(C)cc1NC(=O)c1[nH]c(C)c(C(C)=O)c1C | 55% (active)
27 | Cc1ccc(N2C(=O)CC(Sc3ncn[nH]3)C2=O)cc1 (centres undefined) | -0.63% (inactive)
28 | CCOC(=O)c1c(NC(=O)c2ccc(N3CCOCC3)c([N+](=O)[O-])c2)sc(C)c1C | 3.45% (inactive)
29 | CCn1c(SCC(=O)Nc2ccccc2F)nc2c(c1=O)SC(C)C2 (centres undefined) | 103% (active)
30 | Cc1cc([N+](=O)[O-])c(N2CCC[C@@H]2C(=O)O)c([N+](=O)[O-])c1 | 18.4% (inactive)
31 | Cc1nc(SCC(=O)N2CC(=O)Nc3ccccc32)c2c(C)c(C)sc2n1 | 2.3% (inactive)
32 | FC(F)(F)c1nc2ccccc2nc1N/N=C/c1ccc(Cl)cc1 | -2.3% (inactive)
33 | Clc1ccc(-n2nnnc2CN2CCCCC2)cc1Cl | -0.16% (inactive)
34 | Cn1cccc1C1(C(F)(F)F)NCCNC1=O (centres undefined) | 48.1% (active)
35 | Cc1ccc(-c2ccnc3nc(Sc4ncc(C(F)(F)F)cc4Cl)nn23)cc1 | 36.2% (active)
36 | COc1cc(OC)c(C(=O)Nc2ccc(N(C)C)cc2)cc1OC | 27.7% (inactive)
37 | Cc1nnc(SCC(=O)N2CCc3ccccc3C2)s1 | 1.25% (inactive)
38 | CC(=O)c1nn(-c2cccc(Br)c2)cc1C(=O)c1cccc2ccccc12 | 8.1% (inactive)
39 | Cn1c2c(c(=O)n(C)c1=O)[C@@H]1c3c(ccc4ccccc34)OC[C@@H]1CO2 | 3.76% (inactive)
40 | CCCCNC(=O)CSc1nc2ccc(NC(=O)CSc3nnc(COc4ccccc4C)n3C)cc2s1 | -0.61% (inactive)
41 | Cc1ccc(-n2nc(N)c3c(=O)oc(N(C)C)nc32)cc1 | 33.1% (active)
42 | O=C(Nc1ccc2c(c1)CCC2)c1cccc(S(=O)(=O)N2CCN(c3ccc(F)cc3)CC2)c1 | 17.8% (inactive)
43 | CCOc1ccc(Nc2nc(Cc3nnc(SCC(=O)NC4CCCC4)n3C)cs2)cc1 | 5.32% (inactive)
44 | Cc1cc(C)cc(OCC(=O)Nc2nc3ccc([N+](=O)[O-])cc3s2)c1 | 11.7% (inactive)
45 | Cc1ccc(C2CC(=O)NC(SCC(=O)OCc3ccccc3)=C2C#N)o1 (centres undefined) | 32% (active)
46 | O=C(c1ccc(F)cc1)c1c[nH]c(C(=O)NCc2cccnc2)c1 | 1.34% (inactive)
47 | O=C(NC1CCN(C(=S)NCc2ccco2)CC1)c1ccc(F)cc1 | 7.63% (inactive)
48 | C=CCN(CC=C)C(=O)CN1C(=O)c2ccccc2C1=O | 3.29% (inactive)
49 | O=C(NNC(=O)c1cccnc1)Nc1ccccc1 | 8.65% (inactive)
